Screening data deposited in PubChem by several laboratories.
EBV gp42 block – Epstein-Barr virus gp42 inhibitors, primary screen, biochemical, uHTS, fluorescence polarization; Glycoprotein 42 (Epstein-Barr virus (strain AG876)), Q1HVG2; Fluorescence polarization binding assay, mP read-out; inhibition, % (tested at 21.74 µM); 220,000 tested, 0.42% active; AID 1085, 2008; in the data active means inhibition above about 50%
Target sequence (Q1HVG2 whole entry, looked up): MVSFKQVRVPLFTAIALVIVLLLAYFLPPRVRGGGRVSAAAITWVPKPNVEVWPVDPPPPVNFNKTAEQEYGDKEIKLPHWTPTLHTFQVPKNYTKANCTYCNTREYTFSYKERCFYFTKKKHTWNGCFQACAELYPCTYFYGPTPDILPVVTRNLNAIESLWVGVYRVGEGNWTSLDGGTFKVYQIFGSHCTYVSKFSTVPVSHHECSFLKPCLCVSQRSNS
eLon inh – inhibitors of E. coli Lon protease, primary screen, biochemical, fluorescence polarization; 360,000 tested, 0.42% active; inhibition, % at 7.94 µM; purified E. coli Lon protease; in the data active means inhibition above about 13%, passing the limit was not always enough;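 further: 0% = enzyme with probe and DMSO and 100% = no enzyme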
GLD-1 RNA inh – GLD-1/TGE RNA complex disruptors, primary screen, biochemical, fluorescence polarization | AID 2280, 2010 | Female germline-specific tumor suppressor gld-1 (Caenorhabditis elegans), Q17339 | inhibition, % at 5.96 µM | 320,000 tested, 0.44% active | purified GLD-1 + fluorescein TGE RNA;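 active means percent inhibition above a per-plate cutoff, the plate mean of test compounds plus 3 SD, cut at about 30% in these data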;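 further: 0% = DMSO wells with GLD-1 and probe and 100% = wells lacking GLD-1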
Target sequence (Q17339 whole entry, looked up): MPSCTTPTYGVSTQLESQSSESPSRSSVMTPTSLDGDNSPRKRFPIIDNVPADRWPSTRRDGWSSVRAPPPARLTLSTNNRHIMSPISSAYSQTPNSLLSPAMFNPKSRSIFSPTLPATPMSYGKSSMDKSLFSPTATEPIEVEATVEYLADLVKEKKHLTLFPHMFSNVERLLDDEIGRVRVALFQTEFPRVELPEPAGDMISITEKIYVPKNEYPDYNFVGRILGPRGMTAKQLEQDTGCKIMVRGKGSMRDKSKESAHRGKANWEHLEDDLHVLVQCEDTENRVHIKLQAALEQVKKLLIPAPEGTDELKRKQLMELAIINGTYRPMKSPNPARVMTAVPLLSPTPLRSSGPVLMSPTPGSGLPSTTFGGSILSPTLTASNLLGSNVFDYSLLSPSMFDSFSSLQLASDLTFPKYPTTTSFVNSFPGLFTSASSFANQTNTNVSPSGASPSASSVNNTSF
MCL1-BIM inh – inhibitors of MCL1 binding to BIM-BH3, primary screen, biochemical, fluorescence polarization; Induced myeloid leukemia cell differentiation protein Mcl-1 (Homo sapiens), Q07820; GST-MCL1 / FITC-Bim-BH3 fluorescence polarization; inhibition, % at 10.9 µM; 320,000 tested, 0.68% active;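 active means inhibition above the mean inhibition of all tested compounds plus 3 SD, set per campaign, cut at about 40% in these data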;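 further: 0% = DMSO wells and 100% = unlabeled Bim-BH3 peptide control; higher means more loss of mP so more displacement of Bim peptide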
Bcl-xL primary – inhibitors of human Bcl-xL, primary screen, biochemical, fluorescence polarization, HTS | inhibition, % at 10.9 µM | GST-Bcl-xL / FITC-Bim BH3 peptide fluorescence polarization | Bcl-2-like protein 1 (Homo sapiens), Q07817 | AID 2129, 2009 | 320,000 tested, 0.7% active;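 active means inhibition above the mean of all tested compounds plus 3 SD, cutoff set per campaign, cut at about 30% in these data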;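 further: 0% = DMSO wells and 100% = unlabeled Bim-BH3 peptide competitor; inhibitors lower millipolarization by displacing the labeled peptide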
MEX-5 binding – MEX-5 zinc finger RNA-binding disruptors – biochemical, C. elegans, fluorescence polarization, MLPCN library, primary screen; activity score (negative = inhibition of binding), % at 10 µM; MEX-5/FITC-TCR2 RNA binding; stronger effect = lower value; 300,000 tested, 0.38% active;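 active means inhibition past about -25% in most replicates, and total fluorescence under double the plate's negative control median, limit read from the data; inconclusive means replicates evenly split on the limit, or fluorescence at least double controls; inactive means too little inhibition in most replicates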;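 further: 0% = DMSO and -100% = 5 µM competing unlabeled TCR2 RNA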
Starred values were filed as active, the others as inactive; ? = inconclusive; nt = no result shown. In the library only some 1.5% were active in any assay of this set; here they are far more common.

SMILES | EBV gp42 block | eLon inh | GLD-1 RNA inh | MCL1-BIM inh | Bcl-xL primary | MEX-5 binding
COC(=O)C1Cc2c([nH]c3ccccc23)C(C)N1 (stereo not given) | -11.7 | -12.4 | -0.8 | -21.2 | -5.9 | 2.6
COc1ccc(-c2coc3cc4oc(=O)cc(-c5ccccc5)c4cc23)cc1F | -13.7 | -4.3 | 3.0 | -2.7 | 37.3* | nt
CCC1=NN2C(=N)/C(=C\c3ccc(OCc4cc(=O)n5nc(CC)sc5n4)c(OC)c3)C(=O)N=C2S1 | 62.9* | 5.6 | nt | nt | nt | 4.8
Cc1nc2sc(-c3ccccc3)cc2c(=O)n1-n1cccc1 | -9.8 | 3.3 | 7.4 | 3.0 | 5.0 | -0.5
O=C(NCCc1ccc(F)cc1)c1cccc2c1C(=O)c1ccc(N3CCC(Cc4ccccc4)CC3)cc1S2(=O)=O | nt | 29.5* | 144.7* | nt | nt | nt
COC1OC(COC(=O)CNC(=O)OC(C)(C)C)C(O)C(O)C1O (stereo not given) | -13.2 | -2.0 | 6.5 | 6.1 | 1.4 | 2.1
COC(=O)CCCC1=CC2=CC(=O)C(C)(OC(=O)c3cnc4ccccc4n3)C(=O)C2=CO1 (stereo not given) | nt | nt | 93.8* | 113.7* | 95.0* | -66.9*
O=C(c1cc(-c2ccc(Cl)cc2)on1)N1CCCCCC1 | nt | -4.7 | 33.9* | -3.4 | 2.5 | -1.8
COc1ccc(C(=O)NC(CC(C)C)C(=O)O)cc1 (stereo not given) | nt | -1.6 | 0.8 | 13.4 | 8.1 | nt
N#C/C(=C(/O)c1ccc(-c2cccc([N+](=O)[O-])c2)o1)c1nc2ccccc2s1 | 85.7* | -17.5 | nt | nt | nt | -5.4
OCCCNc1ncnc2sc3c(c12)CCN(Cc1ccccc1)C3 | nt | -44.1 | -20.9 | 15.9 | 22.6 | -27.8*
O=C(CCSc1nc2ccccc2s1)N/N=C/c1c(O)ccc2ccccc12 | -119.5 | -8.2 | -3.0 | 2.4 | 0.7 | -46.4*
COc1ccc2c(c1)CCC/C2=N/OC(=O)c1ccccc1OC | 7.5 | 5.8 | -5.1 | 2.6 | 2.9 | 0.6
CCNC(=S)NC(=NCc1cccnc1)Nc1nc(C)cc(C)n1 | nt | -6.7 | 12.9 | 46.0* | 37.7* | 11.4
CSc1nnc(N2C(=O)C(O)=C(C(=O)c3ccco3)C2c2cccc(Cl)c2)s1 (stereo not given) | nt | -13.4 | 37.3* | 32.6 | 38.9* | -26.0*
COc1cc(C)ccc1OCc1cc(C(=O)N2CCCCCC2)no1 | nt | -11.5 | nt | nt | nt | 0.2
c1ccc2sc(N3CCN(Cc4nnnn4CC4CCCO4)CC3)nc2c1 (stereo not given) | -5.3 | -2.8 | 0.1 | 1.1 | -0.5 | -2.4
O=C1c2cc(CO)cc(O)c2C(=O)c2c(O[C@@H]3OC(CO)[C@@H](O)[C@@H](O)[C@@H]3O)cccc21 (stereo not given in full) | nt | 6.1 | 9.8 | 14.4 | 11.4 | -4.8
Cn1c(CSCc2ccc(F)cc2)nnc1SCC(=O)Nc1nccs1 | -22.8 | 2.5 | 5.1 | 4.6 | 3.0 | 1.4
COc1ccc([C@H]2CC(=O)C=C(c3ccc4c(c3)OCO4)C2)cc1 | nt | -5.2 | 3.0 | -1.1 | 0.3 | nt
Cc1[nH]nc2c1C(c1ccc(F)cc1)C(C#N)=C(N)O2 (stereo not given) | -11.0 | -19.1 | -0.7 | 6.0 | -2.8 | -0.6
Cc1cc(/C=C(/C#N)c2nc3ccccc3[nH]2)c(C)n1-c1cc(C(=O)O)cc(C(=O)O)c1 | 129.0* | -118.9 | nt | nt | nt | -14.6
O=C(COC(=O)c1cnccn1)Nc1ncc(Cl)cc1Cl | nt | -17.6 | 21.9 | 33.2 | 33.9* | -7.0
Cc1ccc2nc(Nc3nc(CSc4nnc(C)s4)cc(=O)[nH]3)nc(C)c2c1 | -17.9 | 1.8 | 0.9 | 11.7 | 7.6 | 3.7
CCCCn1c(N)c(N(CCC(C)C)C(=O)c2ccccc2C)c(=O)[nH]c1=O | nt | 0.0 | 5.6 | -2.1 | 5.7 | 2.7
SMILES | EBV gp42 block | eLon inh | GLD-1 RNA inh | MCL1-BIM inh | Bcl-xL primary | MEX-5 binding
c1cnc2c(-c3cccc4nccn34)cccc2c1 | nt | -2.1 | nt | nt | nt | nt
COc1cc2nc(/C=C/c3cc(OC)c(OC)c(OC)c3)sc2cc1SC | -23.8 | -28.3 | -10.3 | -9.2 | -5.0 | nt
Cc1cccc(-n2c(O)c(C=Nc3cccc(O)c3)c3ccccc3c2=O)n1 | -0.8 | -5.1 | 4.7 | 4.9 | 6.4 | -0.6
O=C(NNc1ccccn1)C(=O)NNS(=O)(=O)c1ccc(Cl)cc1 | -21.8 | 1.8 | 0.4 | -9.1 | -4.7 | -10.0
C=CCOc1ccccc1CNc1cccc(F)c1 | -7.9 | -7.8 | 0.5 | 0.3 | -1.3 | -0.2
CCOc1cc(S(=O)(=O)NCCCN2CCOCC2)ccc1F | nt | -4.4 | 6.0 | -3.0 | 0.7 | -4.0
Cc1ccc(N(CC(=O)NC2CCCCC2)C(=O)CNC(=O)c2cccs2)cc1 | nt | -10.8 | -0.7 | 1.6 | -0.2 | 2.4
O=C(c1ccc2c(c1)OCO2)N1CCCc2ccccc21 | -2.3 | -4.3 | -5.4 | 1.4 | 1.7 | -0.7
Nc1ccc(O)c(C(=O)O)c1 | nt | nt | 17.9 | 75.9* | 35.2* | -15.3
O=C(NCc1ccco1)c1cccc2c1C(=O)c1ccc(N3CCC(Cc4ccccc4)CC3)cc1S2(=O)=O | nt | -149.4 | 91.3* | nt | nt | nt
Cc1coc(NC(=O)CSc2nc(-c3ccc(Cl)cc3)cc(C(F)(F)F)c2C#N)n1 | -35.4 | -5.2 | 6.3 | 39.9* | 45.1* | -4.5
CCOC(=O)C1=C(CSc2nncn2C)NC(=O)NC1c1cc(OCC)ccc1OCC (stereo not given) | 1.9 | -2.4 | 5.5 | -0.2 | 3.6 | 1.7
c1ccc(-c2nn3c(Cn4nnc5ccccc54)nnc3s2)nc1 | 20.5 | -0.4 | 13.6 | 48.0* | 37.6* | -3.7
Cn1c(C(=O)NCCCN2CCOCC2)cc2c(=O)n(C)c3ccccc3c21 | 4.0 | -2.9 | 0.6 | 1.2 | 3.1 | -41.7*
O=C(NCc1ccc(OC(F)(F)F)cc1)c1cccc2c1C(=O)c1ccc(N3CCCCC3)cc1S2(=O)=O | nt | -3.4 | -0.4 | nt | nt | nt
CCOC(=O)C1=C(C)NC(=O)/C1=C\N(C)C | -10.4 | -2.5 | 21.2 | 30.7 | 37.8* | -3.2
Cc1cccnc1NC(=O)Nc1ccccc1 | -3.1 | -6.3 | -1.2 | -1.7 | 2.9 | 0.6
NC(=O)C1(N2CCCCC2)CCN(Cc2nc(-c3cccs3)no2)CC1 | 7.8 | 0.8 | 0.7 | -11.6 | 0.5 | -34.6*
O=C1CN(C(=O)c2ccccc2C(=O)O)c2ccccc2N1 | nt | -21.9 | -63.8 | -22.8 | -5.8 | 2.7
CCOc1ccc(-c2csc(NC(=O)CSC3=NC(=O)CN3C(C)=O)n2)c2ccccc12 | 130.3* | -8.9 | -6.8 | 0.0 | 1.1 | 0.1
